# Measurements as given in PubChem BioAssay (NCI).
# This is part of a sample that, as a whole, favours compounds with a hit. Of some 83,000 tested, about 20% had one in any assay.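 Cells were grown in 96-well plates and exposed to the test compound at a single concentration for 48 hours; results are reported as percent growth, with values below 10 considered active.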 Values without a mark were called inactive. Calls of active or inactive are those of the source.
# Key:
# Assay in all cases: NCI-60 one-dose screen, 48 h (100 = growth as untreated, 0 = no growth, -100 = all killed)
# Settings in all cases: 10 µM
# HCT-15 colon = test system: HCT-15 colon
# HT29 colon = test system: HT29 colon
# SNB-75 CNS = test system: SNB-75 CNS
# SNB-19 CNS = test system: SNB-19 CNS
# U251 CNS = test system: U251 CNS
# PC-3 prostate = test system: PC-3 prostate
# SK-MEL-5 melanoma = test system: SK-MEL-5 melanoma
# UACC-62 melanoma = test system: UACC-62 melanoma
# LOX IMVI melanoma = test system: LOX IMVI melanoma
# SK-MEL-28 melanoma = test system: SK-MEL-28 melanoma
# SK-MEL-2 melanoma = test system: SK-MEL-2 melanoma
# EKVX NSCLC = test system: EKVX NSCLC
# SN12C renal = test system: SN12C renal
# UO-31 renal = test system: UO-31 renal
# ACHN renal = test system: ACHN renal
# A498 renal = test system: A498 renal
# CCRF-CEM leukemia = test system: CCRF-CEM leukemia
# MOLT-4 leukemia = test system: MOLT-4 leukemia
# TK-10 renal = test system: TK-10 renal
# CAKI-1 renal = test system: CAKI-1 renal
Structure (SMILES),growth (HCT-15 colon),growth (HT29 colon),growth (SNB-75 CNS),growth (SNB-19 CNS),growth (U251 CNS),growth (PC-3 prostate),growth (SK-MEL-5 melanoma),growth (UACC-62 melanoma),growth (LOX IMVI melanoma),growth (SK-MEL-28 melanoma),growth (SK-MEL-2 melanoma),growth (EKVX NSCLC),growth (SN12C renal),growth (UO-31 renal),growth (ACHN renal),growth (A498 renal),growth (CCRF-CEM leukemia),growth (MOLT-4 leukemia),growth (TK-10 renal),growth (CAKI-1 renal)
O=C(CCCCC(=O)Oc1c(Cl)cc(Cl)cc1[N+](=O)[O-])Oc1c(Cl)cc(Cl)cc1[N+](=O)[O-],100%,103%,93.9%,105%,98%,104%,102%,102%,92%,111%,93.6%,93.2%,105%,87.1%,105%,114%,73.6%,78.1%,,
Cc1cc(Br)nnc1Br,102%,113%,75.4%,110%,112%,110%,94.7%,111%,108%,114%,123%,114%,109%,,108%,,97.8%,93.4%,124%,
Clc1nc2ccc(Br)cc2cc1-c1nc2ccccc2[nH]1,92.3%,106%,42.4%,91%,81%,39.6%,84.7%,90.9%,69.5%,105%,120%,50.3%,15.2%,79.7%,2.34% (active),39.9%,72.9%,47.2%,,84.2%
COc1cc2cc(Oc3ccc(NC(=O)c4cc(C(F)(F)F)cc(C(F)(F)F)c4)cc3)c(C)nc2cc1OC,38.1%,49.8%,62.1%,49.9%,13.3%,17.5%,16.6%,33.2%,66%,84.9%,64.6%,30.4%,30.8%,30.9%,32.3%,40.5%,33.7%,39.4%,,30.2%
COc1ccccc1N1CCCSC1=Nc1ccccc1,115%,150%,232%,92.9%,105%,92.9%,96.6%,99.9%,92.5%,95.9%,121%,110%,91.6%,81.2%,114%,99.8%,67.6%,62.1%,,
O=C(O)Cc1ccc(O)c(O)c1,96.4%,115%,68.8%,102%,109%,106%,94.1%,105%,107%,103%,109%,89.4%,99.4%,,108%,,-24.1% (active),98.6%,,99.5%
COc1ccc(-c2n[nH]nc2-c2cc(OC)c3c(c2OC)OCO3)cc1,35.5%,4.41% (active),4.8% (active),51.8%,13.8%,26.3%,6.78% (active),40.6%,37%,63%,1.83% (active),48.3%,33.5%,51.1%,,,17.8%,24.2%,,27.2%
COC(=O)CC[C@@H](C)[C@H]1CC[C@H]2[C@@H]3CC[C@@H]4C[C@H](O)CC[C@]4(C)[C@H]3C[C@H](O)[C@]12C,92.4%,89%,91.4%,105%,98.6%,67.7%,88.5%,87.2%,93.6%,118%,87.7%,103%,97.8%,,,119%,86.3%,76.4%,92.7%,89.8%
COc1cccc(CNc2cccc3cn[nH]c23)c1O,93.4%,99.7%,82%,96.5%,92.9%,84.5%,82.2%,85.6%,90.4%,100%,103%,79.9%,91%,60.1%,98.7%,,101%,98%,,85.9%
C=CCn1c(SCC(=O)Nc2ccc(C(=O)/C=C/c3ccc(OC)cc3)cc2)nnc1-c1ccc(OC)c(OC)c1,83.8%,89.8%,76.4%,89%,87.4%,67.2%,62.8%,75.7%,86.5%,105%,89.3%,107%,73.1%,65.8%,94.9%,92.8%,,49.7%,,
O=C(CCCSc1nc(-c2ccccc2)cc(-c2ccc(Cl)cc2)n1)NO,18.5%,20.3%,5.53% (active),20.1%,16.8%,20.6%,-27.7% (active),-15.3% (active),-3.49% (active),30.9%,16.4%,-10.5% (active),6.93% (active),-26.4% (active),-0.78% (active),-15.3% (active),,11.2%,,2.37% (active)
O=C(Nc1ccc(OS(=O)(=O)c2ccccc2)cc1)C1CCCCC1,67.7%,39.3%,95.7%,89.2%,69.6%,72.7%,77.1%,89.5%,86.2%,91.7%,88.4%,84.3%,96.4%,96.7%,,,,,,93.1%
Cc1ccc(C2NC(=S)N3C(c4ccc(C)cc4)NC(=S)N23)cc1 (configuration not stated),29.5%,17.8%,127%,44.5%,28.3%,34.4%,17.1%,34.6%,51.4%,58.7%,-32.9% (active),43.1%,52.5%,12.7%,63.4%,49.6%,12.3%,24.8%,,
Cc1ccc(C(SCC(N)C(=O)O)(c2ccc(C)cc2)c2ccc(C)cc2)cc1 (configuration not stated),30.1%,14.1%,-6.9% (active),30.4%,25.4%,11.2%,16.5%,30.7%,40.6%,56.6%,-52.1% (active),-8.36% (active),42.3%,25.3%,60.3%,46.3%,6.77% (active),7.71% (active),,
Fc1ccc(C(c2ccc(F)cc2)C(Cl)Cl)cc1,104%,97.7%,96.1%,101%,103%,92.2%,101%,106%,96.3%,101%,97.1%,101%,108%,,102%,,93.7%,94.2%,110%,96.8%
Cc1ccc(NC(=S)NNC(=S)Nc2ccc(C)cc2)cc1,44.1%,82.6%,40.2%,65.4%,56.8%,77.2%,55.6%,48.2%,75.3%,70.8%,66.1%,92.7%,68.1%,,77.1%,73.4%,43.9%,45.3%,86.7%,67.8%
CCOC(=O)c1cc(C(=O)c2cc(OC)c(OC)c(OC)c2)n2ncc3ccccc3c12,58.5%,29.6%,79.5%,88.2%,81%,54.6%,34.5%,70.2%,66.3%,90.9%,78.5%,94.5%,101%,75.6%,78.7%,73.6%,70.1%,62%,,
